In ChEMBL document CHEMBL4513141, “CO-ADD screening of NIH (USA) - Clinical Collection” (2021) one finds Inhibition data, which are given here for 31 compounds.

Structures are written as SMILES. Potency and affinity values are given separately.

The first assay deals with Candida albicans. The conditions noted are these: 20 µM.
For `CCC(=O)O[C@]1(C(=O)SCF)[C@H](C)C[C@H]2[C@@H]3C[C@H](F)C4=CC(=O)C=C[C@]4(C)[C@@]3(F)[C@@H](O)C[C@@]21C` [FLUTICASONE PROPIONATE], the Inhibition was 10.1%.
In the case of `OCCN1C[C@H](O)[C@@H](O)[C@H](O)[C@H]1CO` [MIGLITOL], the Inhibition was 2.16%.
As to `Cn1ccnc1S` [METHIMAZOLE], the Inhibition was determined as 5.56%.
`CN(C)CCOC(C)(c1ccccc1)c1ccccn1.O=C(O)CCC(=O)O` (stereo unspecified) [DOXYLAMINE SUCCINATE]: the Inhibition was determined as 0.07%.
With `Nc1nc(O)c2ncn(CCC(CO)CO)c2n1` [PENCICLOVIR], the Inhibition is 0.56%.
As to `CCN(CC)CC(=O)Nc1c(C)cccc1C` [LIDOCAINE], the Inhibition was found to be 1.15%.

A further assay deals with Cryptococcus neoformans. The conditions noted are these: Concentration 20 uM; ASSAY_TEST Inhibition of Fungal Growth; detection method Resazurin; Absorption (OD600-OD570); plate type 384well; NBS; CORNING #3640. On the technique in general: The colour change of resazurin is a common sign of viable cells or microbes.
Turning to `OC[C@H]1O[C@@H](Oc2cc(O)cc(/C=C/c3ccc(O)cc3)c2)[C@H](O)[C@@H](O)[C@@H]1O` [PICEID], the Inhibition is -0.2%.
In the case of `CCN(CC)CCNC(=O)c1cc(Cl)c(N)cc1OC.Cl`, the Inhibition was -1.39%.
The same measure, in the same setting: then `CCOC(=O)OC(C)OC1=C(C(=O)Nc2ccccn2)N(C)S(=O)(=O)c2ccccc21` (stereo unspecified) [AMPIROXICAM], with -3.23%.
As to `CCC(=O)O[C@]1(C(=O)CCl)[C@@H](C)C[C@H]2[C@@H]3CCC4=CC(=O)C=C[C@]4(C)[C@@]3(F)[C@@H](O)C[C@@]21C` [CLOBETASOL PROPIONATE], the Inhibition worked out at 4.34%.
`CN(CCOc1ccc(NS(C)(=O)=O)cc1)CCc1ccc(NS(C)(=O)=O)cc1` [DOFETILIDE]: the Inhibition is -1.31%.
Consider `Nc1ccc2cn[nH]c2c1`, for which the Inhibition worked out at 6.83%.
Consider `Cl.O=C(c1ccc(OCCN2CCCCC2)cc1)c1c(-c2ccc(O)cc2)sc2cc(O)ccc12` [RALOXIFENE HYDROCHLORIDE], for which the Inhibition is -13.3%.
With `COc1ccc(/C=C/C(=O)Nc2ccccc2C(=O)O)cc1OC`, the Inhibition is listed as 4.45%.
For `CC1(C)S[C@@H]2[C@H](/N=C/N3CCCCCC3)C(=O)N2[C@H]1C(=O)O` [AMDINOCILLIN], the Inhibition is -5.88%.
For the compound `C[C@]12C=CC(=O)C=C1CC[C@@H]1[C@@H]2C(=O)C[C@@]2(C)[C@H]1CC[C@]2(O)C(=O)CO` [PREDNISONE], the Inhibition is reported as -7.34%.
Consider `C[C@@H](O)[C@H]1C(=O)N2C(C(=O)O)=C(S[C@@H]3CN[C@H](C(=O)N(C)C)C3)[C@H](C)[C@H]12` [MEROPENEM], for which the Inhibition worked out at 2.76%.
Turning to `CCc1cc(C(N)=S)ccn1` [ETHIONAMIDE], the Inhibition is -7.71%.
`COc1cc2nc(N(C)CCCNC(=O)C3CCCO3)nc(N)c2cc1OC` (stereo unspecified) [ALFUZOSIN]: the Inhibition is -5.01%.
Regarding `Cc1ccsc1C(=CCCN1CCC[C@@H](C(=O)O)C1)c1sccc1C.Cl` [TIAGABINE HYDROCHLORIDE], the Inhibition is recorded as -3.18%.
Consider `CCc1nn(CCCN2CCN(c3cccc(Cl)c3)CC2)c(=O)n1CCOc1ccccc1.Cl` [NEFAZODONE HYDROCHLORIDE], for which the Inhibition is listed as -2.69%.
In the case of `Cl.c1ccc(CC2=NCCN2)cc1` [TOLAZOLINE HYDROCHLORIDE], the Inhibition was -1.43%.
Same read-out and setting: then `CN(C)CC[C@@H](c1ccc(Br)cc1)c1ccccn1.O=C(O)/C=C\C(=O)O` [DEXBROMPHENIRAMINE MALEATE], with -3.8%; and `CC(C)Cc1ccc(C(C)C(=O)O)cc1` (stereo unspecified) [IBUPROFEN], with -3.38%; and `CC[C@]1(O)C[C@@H]2CN(CCc3c([nH]c4ccccc34)[C@@](C(=O)OC)(c3cc4c(cc3OC)N(C=O)[C@H]3[C@@](O)(C(=O)OC)[C@H](OC(C)=O)[C@]5(CC)C=CCN6CC[C@]43[C@@H]65)C2)C1.O=S(=O)(O)O`, with -7.42%.
For `CC(=O)OCC(CCn1cnc2cnc(N)nc21)COC(C)=O` [FAMCICLOVIR], the Inhibition is -0.79%.
Turning to `CC12CC3CC(C)(C1)CC(N)(C3)C2.Cl` [MEMANTINE HYDROCHLORIDE], the Inhibition was -0.08%.
For the compound `CC(C)OC(=O)CCC/C=C\C[C@@H]1[C@@H](CC[C@@H](O)CCc2ccccc2)[C@H](O)C[C@@H]1O` [LATANOPROST], the Inhibition is recorded as -2.04%.
On to `COC(=O)C1=C(C)NC(C)=C(C(=O)OCC(C)C)C1c1ccccc1[N+](=O)[O-]` (stereo unspecified) [NISOLDIPINE], for which the Inhibition stood at 42.23%.
With `CC1=C(C(=O)O)N2C(=O)[C@@H](NC(=O)[C@H](N)c3ccccc3)[C@H]2SC1.O` [CEPHALEXIN], the Inhibition is on record as 4.2%.
With `Cc1ccc(O)c([C@H](CCN(C(C)C)C(C)C)c2ccccc2)c1.O=C(O)C(O)C(O)C(=O)O` [TOLTERODINE TARTRATE], the Inhibition is -7.64%.

As a reminder, the Inhibition is the drop in the measured response relative to a control, in per cent.
